Experimental data from PubChem BioAssay AID2108 (National Center for Advancing Translational Sciences (NCATS), 2009).
Records with an inconclusive call do not appear. Activity calls are given as the source filed them. Calls come from the whole dose curve; as a rule, active = well fitted curve in the direction sought with a large enough effect; inconclusive = small, poorly fitted or top-dose-only effect, or effect the other way, or another doubt; inactive = no such curve, though single readings can be large or run the other way. Non-standard residues stand in square brackets, D forms with d. Residues, ends and D or L forms follow the SMILES beside them. *: point of attachment. Nle = CCCC[C@H](N)C(=O)O; Boc = CC(C)(C)OC(=O)*

Molecular target: Alpha-galactosidase A (Homo sapiens) (UniProt P06280)
Experiment: Confirmation of Inhibitors of Human alpha-Galactosidase Using Spleen Homogenate
Method in brief: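 Human spleen homogenate (1 ug) with 1 mM 4-methylumbelliferyl-alpha-D-galactopyranoside in citrate-phosphate pH 5.0, 0.01% Tween-20, 37C 40 min; compounds 0.5 nM–58 uM final. Stopped at pH 10, fluorescence Ex 365/Em 440; AC50 from Hill fits.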

Alpha-galactosidase A (Homo sapiens), sequence (P06280 32-429 limits assumed): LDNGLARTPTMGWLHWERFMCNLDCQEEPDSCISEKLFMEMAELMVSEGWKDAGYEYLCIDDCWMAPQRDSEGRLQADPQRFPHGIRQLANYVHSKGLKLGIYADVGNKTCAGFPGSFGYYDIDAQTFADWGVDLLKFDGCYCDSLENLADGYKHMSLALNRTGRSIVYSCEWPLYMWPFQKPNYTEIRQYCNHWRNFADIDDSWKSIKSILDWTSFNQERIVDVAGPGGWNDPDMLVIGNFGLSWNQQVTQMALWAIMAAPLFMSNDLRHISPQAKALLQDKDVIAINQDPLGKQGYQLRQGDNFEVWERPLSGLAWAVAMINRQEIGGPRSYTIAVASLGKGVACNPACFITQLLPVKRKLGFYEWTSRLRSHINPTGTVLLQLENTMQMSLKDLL

SMILES	outcome
Cc1ccc(N=Nc2c(N)nn(-c3ccccc3)c2N)cc1	inactive
CCCCN1C[C@H](O)[C@@H](O)[C@H](O)[C@H]1CO	inactive
O=C(O)Cc1sc(-c2cc3ccccc3oc2=O)nc1-c1ccc(Br)cc1	inactive
c1ccc(-c2nc3nc4ccccc4nc3n2CC2CCCO2)cc1 (configuration not stated)	inactive
O=C(COC(=O)c1ccccc1Br)NCCc1ccc(F)cc1	inactive
CCn1c2ccccc2c2nnc(NN)nc21	inactive
O=C(Cn1c(=O)n(Cc2ccccc2)c(=O)c2sc3ccccc3c21)Nc1ccccc1	inactive
COc1ccc(/C=C/c2nnc(NC(=O)COc3ccc(Cl)cc3)s2)cc1	inactive
O=C(c1ccccc1)N1CCN(C(=O)N(c2ccccc2)c2ccccc2)CC1	inactive
CCS(=O)(=O)N1Cc2ccccc2CC1C(=O)Nc1ccc(NC(C)=O)cc1 (configuration not stated)	inactive
CC1(CCc2ccc3c(c2)OCO3)NC(=O)c2ccccc2N1 (configuration not stated)	inactive
CN(C(=O)N1CCN(S(=O)(=O)c2ccccc2)CC1)c1ccccc1	inactive
COc1ccc2cc(C#N)c(=O)oc2c1	inactive
N#Cc1cccc(S(=O)(=O)N2CCOCC2)c1	inactive
CCOc1c(Cl)cc(CNc2ccc3[nH]c(=O)[nH]c3c2)cc1OC	inactive
COc1cccc2cc(-c3nc(-c4ccccc4)c(C)s3)c(=O)oc12	inactive
CCCC[C@H](NC(=O)[C@@H]1CCCN1C(=O)[C@H]1CCCN1C(=O)[C@H](Cc1ccccc1)NC(=O)[C@@H](Cc1c[nH]c2ccccc12)NC(=O)[C@H](C)NC(=O)[C@H](CCCN=C(N)N)NC(=O)OC(C)(C)C)C(N)=O (Boc-RA[dW]F[dP]P[Nle]-NH2)	inactive
Cc1ccc(CNc2ccc(N3CCOCC3)cc2)cc1	inactive
O=C(CSc1nc(C2CC2)nc2ccccc12)Nc1cccc(O)c1	inactive

SMILES	outcome
CC(=O)c1ccc(S(=O)(=O)N2CCOCC2)cc1	inactive
C(=C/c1nccc2c1[nH]c1ccccc12)/c1ccc2c(c1)OCO2	inactive
CC(=O)N1CCN(c2ccc(NCc3ccc(C(C)C)cc3)cc2)CC1	inactive
N#Cc1c(Cl)cccc1N1CCC(C(N)=O)CC1	inactive
CCOC(=O)N1CCN(c2cc(N(C)CCO)c([N+](=O)[O-])c3nonc23)CC1	inactive
Cc1ccc(-c2nc3ncccn3c2Nc2ccc3c(c2)OCO3)o1	inactive
O=C(c1ccccc1)N1CCN(S(=O)(=O)c2ccccc2)CC1	inactive
C=CCN1CCc2c(cc(O)c(O)c2Cl)C(c2ccccc2)C1 (configuration not stated)	inactive
OC[C@H]1NC[C@@H](O)[C@@H](O)[C@@H]1O	inactive
CCOc1ccccc1CNc1ccc(O)cc1	inactive
O=c1[nH]c2ccccc2nc1/C=C/c1ccc2c(c1)OCO2	inactive
O=C(CNc1ccc(Cl)cc1)c1ccc(Br)cc1	inactive
Cc1ccc(S(=O)(=O)N2CCN(CC(=O)N/N=C\c3ccccn3)CC2)cc1	inactive
O=S(=O)(c1ccc(F)cc1)N1CCOCC1	inactive
O=C(Nc1ccccc1)C1CCN(S(=O)(=O)c2ccccc2)CC1	inactive
N#C/C(=C\c1cc(O)c(O)c(O)c1)C(N)=O	inactive
COc1ccc(NC(=O)CC2Nc3cc(C)c(C)cc3NC2=O)c([N+](=O)[O-])c1 (configuration not stated)	inactive
COc1ccc(-c2nnc(NC(=O)CSc3ccc(Cl)cc3)s2)cc1	inactive
